Measured values: PubChem BioAssay (NCATS)
Records with an inconclusive call do not appear. A number with no mark means an inactive call. The source made the active and inactive calls. The call rests on the fitted dose curve; in most records, active means well fitted inhibition curve with a large enough effect; inconclusive means small, poorly fitted or top-dose-only effect; inactive means flat fitted curve, though single readings scatter.

test system: HEK293; experiment: Cytotoxic Profiling of Annotated Libraries Using Quantitative High-Throughput Screening (AID 1296008); conditions: Five cell lines viability, CellTiter-Glo ATP luminescence, 48-72 h; max response: stronger effect = lower value; further: nearly all actives have a fitted effect of over 60% in size
Summary of the method: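 Cells exposed to compounds for 48 or 72 hr at 37 degrees Celsius. Viability read as ATP-coupled luminescence with CellTiter-Glo after 10 min at room temperature.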
On the % scale 0 is the no-effect control and ±100 the full control effect; potency means the concentration at half of the fitted maximal effect.

SMILES | Potency | max response [%] | outcome
COc1ncc(Nc2ncc([C@@H](C)N3CCN(S(C)(=O)=O)CC3)cc2-c2nc(C)nc(N)n2)cc1F | 0.259 µM (active) |  | 
CNC12CC3C[C@@](C)(C1)C[C@](C)(C3)C2 |  | -16.8 | 
COc1cc(C(=O)NC2CCN(C)CC2)c(F)cc1Nc1ncc2c(n1)N(C1CCCC1)CC(F)(F)C(=O)N2C | 0.0184 µM (active) |  | 
Cc1cccc(C)c1-n1c(=O)c2cnc(Nc3ccc(N4CCN(C)CC4)cc3)nc2n2c3ccccc3nc12 | 0.517 µM (active) |  | 
CC1(C)CCC[C@@]2(C)C1[C@H](OC(=O)/C=C/C=C/C(=O)O)C=C1COC(=O)[C@@]12O (stereo partly drawn) |  | -4.94 | 
Cc1ccc(NC(=O)Nc2cc(C(F)(F)F)ccc2F)cc1Nc1ccc2c(c1)NC(=O)/C2=C\c1ccc[nH]1 | 11.6 µM (active) |  | 
CC1=C(C(=O)O[C@@H]2O[C@H](COC3OCC(O)C(O)C3O)[C@@H](O)[C@H](O)[C@H]2O)C(C)(C)CCC1 (stereo partly drawn) |  | -9.72 | 
O=C(COc1cccc2c(=O)[nH]ccc12)c1ccccc1 |  | -5.18 | 
C=C1C(O)CC2C(C(=O)O)=COC(O[C@@H]3O[C@H](COC(=O)/C=C/c4ccc(O)cc4)[C@@H](O)[C@H](O)[C@H]3O)C12 (stereo partly drawn) |  |  | inactive
COC(=O)C1(C)c2[nH]c3ccccc3c2CCN1C(=O)CCl (stereo not drawn) | 7.31 µM (active) |  | 
Cc1cc(C)c2c(N)c(C(=O)NCc3ccc(Cl)cc3)sc2n1 |  | -96.1 | 
O=C(c1cc2c(cc1F)OC(c1ccc(F)cc1)(c1ccc(Cl)cc1Cl)O2)N1CCOCC1 (stereo not drawn) | 11.6 µM (active) |  | 
CC1(CCOC2OC(CO)C(O)C(O)C2O)CCC23OC2(C1)C(O)CC1C(C)(C(=O)O)CCCC13C (stereo not drawn) |  | -6.41 | 
O=C(/C=C/c1ccccc1)OC[C@]12O[C@H]1[C@@H](O)[C@@H]1C=CO[C@@H](O[C@@H]3O[C@H](CO)[C@@H](O)[C@H](O)[C@H]3O)[C@@H]12 |  |  | inactive
CC(=O)N[C@H]1[C@H](O[C@H]2CC[C@@]3(C)C(CC[C@]4(C)C3CC=C3C5CC(C)(C)CC[C@]5(C(=O)O)[C@H](O)C[C@]34C)C2(C)C)O[C@H](CO[C@@H]2OC[C@H](O)[C@H](O)[C@H]2O[C@@H]2OC[C@@H](O)[C@H](O)[C@H]2O)[C@@H](O)[C@@H]1O (stereo partly drawn) |  | -1.2 | 
C[C@@H]1O[C@@H](O[C@H]2[C@H](O[C@H]3CC[C@@]4(C)C(CC[C@]5(C)C4C=C[C@]46OC[C@@]7(CCC(C)(C)C[C@H]74)[C@@H](O)C[C@]65C)[C@]3(C)CO)O[C@H](CO)[C@@H](O)[C@@H]2O[C@@H]2O[C@H](CO)[C@@H](O[C@@H]3O[C@@H](C)[C@H](O)[C@@H](O)[C@H]3O)[C@H](O)[C@H]2O)[C@H](O)[C@H](O)[C@H]1O (stereo partly drawn) | 3.9 µM (active) |  | 
NCc1ccc(Nc2ncc(F)c(Nc3ccccc3)n2)cc1 | 20.6 µM (active) |  | 
CCOCc1cc(OC)c(-c2ccc(C[C@H](NC(=O)c3c(F)cccc3F)C(=O)O)cc2)c(OC)c1 |  | -1.31 | 
COC(=O)C1=CO[C@@H](O[C@@H]2O[C@H](CO)[C@@H](O)[C@H](O)[C@H]2O)[C@@H]2[C@@](C)(O)[C@@H](OC(=O)/C=C/c3ccc(O)cc3)C[C@]12O |  | 3.54 | 
CC(C)c1cc(CNc2nc(Nc3cc(C4CC4)[nH]n3)cc(N3CCN(C)CC3)n2)on1 | 1.3 µM (active) |  | 
Cc1[nH]c2ccccc2c1C1=C(NCCc2ccc(F)cc2)C(=O)N(C)C1=O |  | -22.2 | 
O=C(c1cn(Cc2cncn2Cc2ccc(Br)cc2)cc1-c1cccc2ccccc12)N1CCOCC1 | 0.58 µM (active) |  | 
CCN(CC)c1ccc2c(O)c(C=Nc3ccc(CC(=O)O)c(-c4c5c(nc6ccccc46)CCC(C(=O)NN)C5)c3)c(=O)oc2c1 (stereo not drawn) | 11.6 µM (active) |  | 
Cn1nnc(-c2ccc(-c3ccc(N4C[C@H](CO)OC4=O)cc3F)cn2)n1 | 4.11 µM (active) |  | 
Cc1ccc(S(=O)(=O)Nc2ccccc2N2CCCCC2)s1 | 18.4 µM (active) |  | 
CC(=O)NC[C@H]1CN(c2ccc(N3CCN(C(=O)CO)CC3)c(F)c2)C(=O)O1 | 13 µM (active) |  | 
O=C(O)Cc1cn(C2OCC(O)C(O)C2O[C@@H]2O[C@H](CO)[C@@H](O)[C@H](O)[C@H]2O)c2ccccc12 (stereo partly drawn) |  | 0.817 | 
C=C(C)C(=O)OC1C(OC(C)=O)/C(C=O)=C\CC/C(CO)=C/C2OC(=O)C(=C)C21 (stereo not drawn) | 5.63 µM (active) |  | 
